Source: ChEMBL document CHEMBL3988442, “University of Dundee, Small-Polar-MMV Screening Library” (2021)

What follows are molecules tested against AMP-activated protein kinase, AMPK (Homo sapiens) (UniProt P54646+O43741+P54619+Q9UGJ0+Q9Y478+Q13131+Q9UGI9) (assay: AMP-dependent Kinase enzyme assay. An in vitro enzyme assay that detects ADP turnover that is directly proportional to AMPK activity. This uses naive AMPK that is activated during the assay with MK-8722). Details: 30 µM.
Assay type: functional
Set-up: scale not given: direction of the effect not stated beside the values

Row | Structure (SMILES) | Percent Effect
1 | O=C(NCCCn1cccn1)C1COCC(=O)N1Cc1ccccc1 (stereo not given) | -3.92%
2 | CC(C)Cn1ncc(C(=O)NS(=O)(=O)c2ccccc2)c1C1CC1 | 4.86%
3 | O=C(NC1CCCC1)N1C[C@H]2CN(c3ccncc3)C[C@@]2(C(=O)O)C1 | 9.08%
4 | CCCN(CCc1ccccn1)C(=O)CCc1cnn(C)c1 | 4.13%
5 | Fc1ccccc1CN1CCC[C@@H](Cn2nnc(-c3cccs3)n2)C1 | 5.25%
6 | Cc1nnc(SCCNc2cc(C3CC3)ncn2)s1 | 14.2%
7 | CN1CC2(CCN(CCCOCc3ccccc3)CC2)OC1=O | 2.54%
8 | COc1ccc2c(c1)CCCC2CC(=O)O (stereo not given) | -8.39%
9 | COc1cccc(F)c1C(C)NC(=O)NCc1cnc(C)s1 (stereo not given) | 10.2%
10 | CCN(CC)S(=O)(=O)NCC1COc2ccccc2O1 (stereo not given) | 8.6%
11 | CCC1(CC)CC(=O)N(CC(O)c2ccc(Cl)cc2)C1=O (stereo not given) | 7.86%
12 | O=C1NCCCCC1NC(=O)N1CCCc2ccccc21 (stereo not given) | -0.938%
13 | OC(CNCCc1nnc2ccccn12)c1ccc2c(c1)OCO2 (stereo not given) | 17.2%
14 | CNC(=O)C1Cc2ccccc2CN1C(=O)CC(C)C (stereo not given) | -7.28%
15 | N#Cc1cccc(S(=O)(=O)NC2CCN(CC(F)(F)F)C2)c1 (stereo not given) | -2.39%
16 | CC1CN(C)CCN1C(=O)c1cccn1Cc1cccnc1 (stereo not given) | -3.9%
17 | COCCNC(=O)N1CCN(c2cc(F)ccc2F)CC1 | 7.95%
18 | CCn1nc(C)cc1C(=O)OCC1CC(=O)N(Cc2ccccc2)C1 (stereo not given) | 38.6%
19 | Cc1cncc(C2CCN(Cc3ccncc3)CC2)n1 | 7.85%
20 | COCC1(C(=O)N[C@H]2CN(c3noc(C)n3)C[C@@H]2C2CC2)CCC1 | -1.21%

Row | Structure (SMILES) | Percent Effect
21 | Oc1c(F)cc(CNc2cccc(-c3nnc[nH]3)c2)cc1F | 40.3%
22 | CC(C)[C@@H]1CN(c2ccc(F)cn2)C[C@H]1NS(C)(=O)=O | -3.59%
23 | CC(C)(C)c1cc(CNC(=O)c2cc(COc3ccccc3)[nH]n2)[nH]n1 | 17.9%
24 | C[C@@H]1CN(c2ccc(C#N)cn2)CC[C@@]1(O)C1CCOCC1 | -1.81%
25 | CN(C)c1nc(N)nc(CN2CCC(c3ccccc3)CC2)n1 | -6.86%
26 | COCCC1(C(=O)O)CCN(c2cc(C)c3ccccc3n2)CC1 | 3.32%
27 | COc1cccc(CN2C[C@H]3CC[C@H]2C3)c1OCCN1CCOCC1 | -4.89%
28 | CN(C)c1ccc(C(=O)N2CCC(c3cc4ncccc4[nH]3)CC2)cc1 | 21.8%
29 | Cc1nn(C)cc1NC(=O)CN1CCN(C2CCCC2)C(=O)C1 | 16.5%
30 | O=C(Nc1ccccc1C(=O)NCCCN1CCOCC1)c1ccco1 | 0.765%
31 | NC(=O)c1csc(N2C[C@@H](CN3CCOCC3)[C@@H](CO)C2)n1 | 3.19%
32 | O=S1(=O)NC(C2CCCN(S(=O)(=O)N3CCCC3)C2)=Nc2ccccc21 (stereo not given) | 13.9%
33 | CSCCC(NC(N)=O)C(=O)Nc1ccc(-n2cccn2)nc1 (stereo not given) | -9.12%
34 | CC(C)Cc1noc(CN(C)C2CCS(=O)(=O)C2)n1 (stereo not given) | -4.29%
35 | Cc1nc2c(c(NC(C)c3nnn[nH]3)n1)Cc1ccccc1OC2 (stereo not given) | -6.31%
36 | COc1c(C)cnc(CN2CCCC2c2noc(C)n2)c1C (stereo not given) | -12%
37 | O=S(=O)(c1ccccc1N1CC(n2cccn2)C1)C(F)(F)F | 16%
38 | CC(C)(C)OC(=O)N(CCNS(=O)(=O)N1CCOCC1)C1CC1 | 8.24%
39 | CSC1(CNC(=O)NCc2sccc2C)CCOCC1 | -1.64%
40 | COc1ccc(CNC(C)c2cnn(C)c2)cc1OC1CCCC1 (stereo not given) | 8.55%
